Assay results as given in PubChem BioAssay.
Active and inactive are the calls of the source.

Tests used:
[1] = optical density shifts of acrAB sulA E. coli – strain DRC41, OD650, 48 h, E. coli filamentation inducer project, primary screen (AID 1152); settings: higher = more signal, called active from +8 up or from −8 down;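 further: E. coli MC1000 strain DRC41 lacking acrAB efflux pump and sulA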
[2] = probe aLefty1 binding on compound microarray – biochemical, small-molecule microarray, 635/667 nm fluorescence, primary screen (AID 1153); settings: higher = more signal;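 further: score merges spot fluorescence with signal-to-noise ratio from the scanned slide images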
[3] = plasmodial surface anion channel blockers, osmotic lysis – cell-based, P. falciparum Indochina, OD700, 1 h, primary screen (AID 1154); settings: P. falciparum Indochina infected RBC osmotic lysis, higher = more signal, called active from +8 up or from −8 down
[4] = plasmodial surface anion channel blockers, osmotic lysis – cell-based, P. falciparum Indochina, OD700, 2 h, primary screen (AID 1155);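 further: lysis reports solute entry through the parasite surface anion channel PSAC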; settings: P. falciparum Indochina infected erythrocytes, higher = more signal, called active from +8 up or from −8 down
[5] = changes in parasitized red cell lysis, either direction – P. falciparum Indochina, OD700, 3 h, PSAC antagonist project, primary screen (AID 1156); settings: P. falciparum-infected erythrocytes, osmotic lysis, higher = more signal, called active from +8 up or from −8 down
[6] = plasmodial surface anion channel blockers, osmotic lysis – cell-based, P. falciparum Indochina, OD700, 18 h, primary screen (AID 1157); settings: P. falciparum Indochina infected erythrocytes, osmotic lysis OD700, 18 h; higher = more signal, called active from +8 up or from −8 down
[7] = S6 kinase pathway phospho-S6 level changes – cell-based, A549, cytoblot, luminescence, serum-stimulated, primary screen (AID 1158); settings: 5 h, higher = more signal;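 further: serum-stimulated A549 lung adenocarcinoma cells; signal is phosphorylated S6 detected by cytoblot immunostaining with HRP secondary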
[8] = target: NADPH oxidase 2 (Homo sapiens) (UniProt P04839); experiment: compounds shifting NOX2 Amplex Red fluorescence – cell-based, HEK293-NOX2, PMA-stimulated, NOX inhibitor project, primary screen (AID 1159); settings: 45 min, higher = more signal, called active from +8 up or from −8 down; further: test concentration not given here
Chain of NADPH oxidase 2 (Homo sapiens) (P04839 whole entry, looked up): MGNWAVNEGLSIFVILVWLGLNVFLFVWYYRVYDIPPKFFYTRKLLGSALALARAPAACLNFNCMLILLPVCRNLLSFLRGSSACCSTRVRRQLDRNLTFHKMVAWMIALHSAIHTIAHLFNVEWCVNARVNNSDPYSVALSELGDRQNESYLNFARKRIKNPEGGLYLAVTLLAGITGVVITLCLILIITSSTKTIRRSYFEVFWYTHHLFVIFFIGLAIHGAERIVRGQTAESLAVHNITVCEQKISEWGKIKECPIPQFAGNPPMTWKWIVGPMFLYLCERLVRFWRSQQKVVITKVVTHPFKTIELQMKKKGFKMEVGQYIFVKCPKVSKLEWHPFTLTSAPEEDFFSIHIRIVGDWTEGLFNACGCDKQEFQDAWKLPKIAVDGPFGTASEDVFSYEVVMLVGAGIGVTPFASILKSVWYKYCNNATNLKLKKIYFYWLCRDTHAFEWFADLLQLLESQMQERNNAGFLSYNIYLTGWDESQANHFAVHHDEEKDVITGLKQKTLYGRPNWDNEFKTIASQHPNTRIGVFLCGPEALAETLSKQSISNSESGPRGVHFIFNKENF

[9] = target: NADPH oxidase 4 (Homo sapiens) (UniProt Q9NPH5); experiment: compounds shifting NOX4 Amplex Red fluorescence – cell-based, HEK293-NOX4, tetracycline-induced, NOX inhibitor project, primary screen (AID 1160); settings: HEK293-NOX4, Amplex Red H2O2 fluorescence, 45 min; higher = more signal, called active from +8 up or from −8 down
Chain of NADPH oxidase 4 (Homo sapiens) (Q9NPH5 whole entry, looked up): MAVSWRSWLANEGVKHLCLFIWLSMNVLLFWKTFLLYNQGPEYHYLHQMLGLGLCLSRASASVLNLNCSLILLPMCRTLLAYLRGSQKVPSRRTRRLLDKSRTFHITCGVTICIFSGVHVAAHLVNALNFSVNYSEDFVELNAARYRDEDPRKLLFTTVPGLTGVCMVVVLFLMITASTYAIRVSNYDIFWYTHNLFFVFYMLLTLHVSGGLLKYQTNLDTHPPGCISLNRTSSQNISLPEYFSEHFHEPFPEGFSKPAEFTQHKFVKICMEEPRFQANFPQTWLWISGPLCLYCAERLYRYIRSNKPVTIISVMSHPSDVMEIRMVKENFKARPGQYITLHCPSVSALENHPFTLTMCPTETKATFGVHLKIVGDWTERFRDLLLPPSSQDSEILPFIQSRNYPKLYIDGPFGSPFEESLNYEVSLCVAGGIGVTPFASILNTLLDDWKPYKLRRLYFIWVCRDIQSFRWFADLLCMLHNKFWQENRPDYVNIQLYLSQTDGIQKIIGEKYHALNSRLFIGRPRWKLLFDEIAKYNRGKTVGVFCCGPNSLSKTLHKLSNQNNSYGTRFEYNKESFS

[10] = target: NADPH oxidase 5 (Homo sapiens) (UniProt Q96PH1); experiment: compounds shifting NOX5 Amplex Red fluorescence – cell-based, HEK293-NOX5, NOX inhibitor project, primary screen (AID 1161); settings: HEK293-NOX5, ionomycin, 45 min, higher = more signal
Chain of NADPH oxidase 5 (Homo sapiens) (Q96PH1 whole entry, looked up): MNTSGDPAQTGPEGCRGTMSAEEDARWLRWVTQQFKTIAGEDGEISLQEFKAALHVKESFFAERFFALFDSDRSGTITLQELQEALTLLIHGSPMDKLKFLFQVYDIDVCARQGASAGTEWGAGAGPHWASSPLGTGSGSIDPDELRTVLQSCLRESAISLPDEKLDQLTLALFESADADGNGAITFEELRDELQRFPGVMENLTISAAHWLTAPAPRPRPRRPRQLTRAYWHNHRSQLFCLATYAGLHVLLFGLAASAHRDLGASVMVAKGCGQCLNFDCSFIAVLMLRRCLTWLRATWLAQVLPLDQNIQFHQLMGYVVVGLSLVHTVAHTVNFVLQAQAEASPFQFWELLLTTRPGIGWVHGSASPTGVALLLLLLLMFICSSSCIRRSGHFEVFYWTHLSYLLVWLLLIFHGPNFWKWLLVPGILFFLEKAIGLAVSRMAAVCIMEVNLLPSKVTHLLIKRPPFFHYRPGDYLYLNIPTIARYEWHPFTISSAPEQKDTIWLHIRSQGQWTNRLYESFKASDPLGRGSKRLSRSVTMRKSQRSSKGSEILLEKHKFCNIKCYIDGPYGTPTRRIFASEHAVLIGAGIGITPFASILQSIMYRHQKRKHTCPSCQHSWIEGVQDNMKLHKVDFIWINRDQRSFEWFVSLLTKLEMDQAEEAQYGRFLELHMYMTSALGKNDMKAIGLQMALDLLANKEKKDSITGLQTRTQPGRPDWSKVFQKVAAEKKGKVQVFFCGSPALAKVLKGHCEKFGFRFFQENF

Compound | z-score [1] | composite z-score [2] | z-score [3] | z-score [4] | z-score [5] | z-score [6] | z-score [7] | z-score [8] | z-score [9] | z-score [10]
C=CCOC(=O)[C@H]1[C@@H]2C(=O)O[C@@H](c3ccccc3)[C@@H](c3ccccc3)N2[C@@H](c2ccc(OCCOC(=O)[C@@H]3C[C@@H]4C(=O)N5CCC[C@H]5C(=O)N4[C@@H]3c3ccc(O)cc3)cc2)[C@]12C(=O)Nc1ccc(I)cc12 | -0.695 (inactive) | 0.293 | 1.81 (inactive) | 1.74 (inactive) | 0.836 (inactive) | 0.889 (inactive) | -0.597 | 1.47 (inactive) | 0.482 (inactive) | 0.186
CN1C(=O)C2C=CC(C(O)c3ccccn3)N(N(c3ccccc3)c3ccccc3)C2C1=O (stereo not given) | -1.06 (inactive) | 0.0774 | 1.5 (inactive) | 1.14 (inactive) | 0.303 (inactive) | 1.05 (inactive) | -0.618 | -0.486 (inactive) | -1.94 (inactive) | -2.33
[N-]=[N+]=NCc1ccccc1C[C@]1(C(N)=O)N=C(c2ccc(OCCCO)cc2)O[C@H]1c1ccccc1 | 1.06 (inactive) | -0.227 | 21 (active) | 3.55 (inactive) | 0.0533 (inactive) | 0.913 (inactive) | 0.349 | -3.27 (inactive) | -0.839 (inactive) | -1.95
CO[C@H]1O[C@H](CO)[C@@H](OC(=O)Nc2ccccc2-c2ccccc2)[C@H](OC(=O)Nc2ccc3c(c2)OCO3)[C@H]1OC(=O)Nc1ccc2c(c1)OCO2 | 1.27 (inactive) | 0.809 | 6.03 (inactive) | 1.08 (inactive) | 0.52 (inactive) | 0.666 (inactive) | -0.0053 | -2.21 (inactive) | -1.18 (inactive) | -2.42
CCOC(=O)[C@H]1[C@@H]2C(=O)N3CCC[C@H]3[C@H](O[Si](C(C)C)(C(C)C)C(C)C)[C@H]2C=C2CCN(S(=O)(=O)c3ccc(C)cc3)C[C@H]21 | -1.12 (inactive) | -0.202 | 5.55 (inactive) | 1.24 (inactive) | 0.216 (inactive) | 1.02 (inactive) | 0.582 | 0.163 (inactive) | -0.264 (inactive) | 1.69
CCOC(=O)C[C@H]1[C@H](OC(=O)c2ccccc2-c2ccccc2)[C@@H](NC(=O)c2ccc(-c3ccccc3)cc2)c2cc(OCCCO)ccc2N1C(=O)c1ccc2ccccc2n1 | -0.485 (inactive) | -0.28 | 2.14 (inactive) | -0.0352 (inactive) | -0.708 (inactive) | 0.232 (inactive) | -0.0653 | 0.724 (inactive) | 0.964 (inactive) | 1.24
CC(=O)c1ccc(C(O)C2C=CC3C(=O)N(c4ccccc4)C(=O)C3N2Nc2ccc(C#N)cc2)cc1 (stereo not given) | -1.54 (inactive) | 0.192 | 18 (active) | 2.58 (inactive) | 1.27 (inactive) | 1.44 (inactive) | -1.15 | -2.48 (inactive) | -5.89 (inactive) | -4.43
CCOC(=O)c1ccc(NC(=O)O[C@H]2[C@H](OC(=O)Nc3ccc4c(c3)OCO4)[C@H](OC(=O)Nc3ccc4c(c3)OCO4)[C@@H](OC)O[C@@H]2CO)cc1 | -0.351 (inactive) | 0.408 | 23.4 (active) | 6.99 (inactive) | 0.726 (inactive) | 1.55 (inactive) | -0.535 | -0.984 (inactive) | -0.54 (inactive) | -1.28
COC(=O)c1c2oc(c1C(=O)OC)C(=O)N(C)Cc1cn(nn1)C[C@H](Cc1ccccc1)NC(=O)N[C@H](CO)CC2 | -0.878 (inactive) | -0.0954 | 0.965 (inactive) | 0.308 (inactive) | -0.119 (inactive) | 0.728 (inactive) | -0.638 | 0.0368 (inactive) | 0.338 (inactive) | 0.282
O=C1NC(=O)C2C1C=CC(C(O)CCc1ccccc1)N2Nc1ccc(Cl)cc1Cl (stereo not given) | -1.34 (inactive) | -0.0162 | 2.28 (inactive) | 1.31 (inactive) | 0.0675 (inactive) | 1.05 (inactive) | -1.01 | -0.22 (inactive) | -5.55 (inactive) | -0.709
CCCCC(=C=CC[C@@H](O)c1ccccc1OCCO)C[C@@H](O)COCc1ccccc1 | 1.47 (inactive) | 0.117 | 17.5 (active) | 1.74 (inactive) | -0.255 (inactive) | -0.385 (inactive) | 1.51 | -0.123 (inactive) | -0.101 (inactive) | -2.04
Cc1ccc(S[C@]2(C(=O)NCCCN(C)C)CC(=O)N(C3CCCCC3)[C@@H]2c2ccc(CO)cc2)cc1 | 0.344 (inactive) | 0.199 | 4.64 (inactive) | 0.695 (inactive) | 2.17 (inactive) | 0.819 (inactive) | -0.358 | -2.24 (inactive) | -2.06 (inactive) | -1.4
C=C(COC)/C(=C/C[C@H](OC(=O)c1ccncc1)c1ccccc1OCCO)c1cnc2ccccc2c1 | 0.657 (inactive) | 0.401 | 13 (active) | 1.86 (inactive) | 1.31 (inactive) | 0.553 (inactive) | 0.513 | -1.85 (inactive) | -0.502 (inactive) | -0.71
CCCCCCc1nc(C2CC2)cc2c1[Si](C(C)C)(C(C)C)OC2 | -0.611 (inactive) | -0.0559 | 0.834 (inactive) | -0.225 (inactive) | 0.981 (inactive) | -1.13 (inactive) | 0.259 | -6.34 (inactive) | -2.12 (inactive) | -4.98
C=CCOC(=O)[C@H]1[C@@H]2C(=O)O[C@@H](c3ccccc3)[C@@H](c3ccccc3)N2[C@@H](c2ccc(OCCOC(=O)[C@@H]3C[C@@H]4C(=O)N[C@@H](CCCCNC(C)=O)C(=O)N4[C@@H]3c3ccc(O)cc3)cc2)[C@]12C(=O)Nc1ccc(I)cc12 | -0.465 (inactive) | 0.471 | 1.33 (inactive) | 1.52 (inactive) | 3.07 (inactive) | 0.964 (inactive) | -0.621 | 1.08 (inactive) | 0.351 (inactive) | 2.35
COCCOC(=O)N1C(=O)[C@@]2(c3cc(C#CC4=CCCCC4)ccc31)[C@H](c1ccc(OCCO)cc1)N1[C@H](c3ccccc3)[C@H](c3ccccc3)OC(=O)[C@H]1[C@@H]2C(=O)NC[C@H](O)c1ccccc1 | -0.149 (inactive) | 1.43 | 2.35 (inactive) | 1.31 (inactive) | -0.352 (inactive) | 0.482 (inactive) | 0.245 | 1.36 (inactive) | 0.849 (inactive) | 1.44
NCCCCCCNC(=O)[C@@H]1C[C@@H]2C(=O)N[C@@H](CCCCN)C(=O)N2[C@@H]1c1cccc(OCCO)c1 | 0.68 (inactive) | 0.784 | 3.51 (inactive) | 0.289 (inactive) | -0.147 (inactive) | 0.472 (inactive) | -0.447 | 0.937 (inactive) | 1.02 (inactive) | 1.01
Cc1ccc(S[C@]2(C(=O)O)CC(=O)N(Cc3ccccc3Cl)[C@@H]2c2ccc(CO)cc2I)cc1 | -0.754 (inactive) | -0.814 | 8.88 (active) | 1.4 (inactive) | 0.767 (inactive) | 0.744 (inactive) | -0.0366 | 3.66 (inactive) | -2.51 (inactive) | -0.915
COC(=O)[C@@]1(Cc2ccc(OC)cc2)[C@H]2c3cc(C(=O)N(C)C)n(CCO)c3C[C@H]2CN1C(=O)c1ccccc1 | -1.2 (inactive) | 0.564 | 0.845 (inactive) | 0.145 (inactive) | 0.0732 (inactive) | 0.446 (inactive) | -0.775 | 0.331 (inactive) | -1.49 (inactive) | -1.91
COc1ccccc1CN1C(=O)c2ccccc2[C@@]2(Cc3ccccc3N(CC(F)(F)F)C2=O)[C@@H]1c1ccc(CO)cc1 | 0.254 (inactive) | 0.0623 | 0.252 (inactive) | 0.633 (inactive) | -1.9 (inactive) | 0.206 (inactive) | -0.309 | -0.802 (inactive) | -0.565 (inactive) | -0.154
O=C1O[C@H](c2ccccc2)[C@H](c2ccccc2)N2[C@H]1[C@@H](C(=O)Nc1nc3ccccc3s1)[C@]1(C(=O)Nc3ccc(C#CC4(O)CCCCCC4)cc31)[C@H]2c1ccccc1OCCO | -0.569 (inactive) | 0.966 | 2.83 (inactive) | 3.35 (inactive) | 0.602 (inactive) | 1.56 (inactive) | 0.164 | 1.29 (inactive) | 0.578 (inactive) | 1.5
COC(=O)[C@@]1(Cc2ccc(F)cc2)[C@H]2c3cc(C(=O)N(C)C)n(Cc4cc(F)cc5c4OCOC5)c3C[C@H]2CN1C(=O)c1ccccc1 | -0.62 (inactive) | 0.487 | 5.56 (inactive) | 0.0161 (inactive) | 0.366 (inactive) | -1.27 (inactive) | 1.16 | -0.508 (inactive) | 0.966 (inactive) | -3.94
CN(C)CCCNC(=O)[C@@]1(c2ccc([N+](=O)[O-])cc2)CC(=O)N(CC23CC4CC(CC(C4)C2)C3)[C@@H]1c1ccc(CO)cc1I | -5.6 (inactive) | 0.198 | 11.4 (active) | 2.32 (inactive) | -8.44 (active) | 0.352 (inactive) | -2.32 | -10.3 (active) | -5.46 (inactive) | -7.32
